Assay outcomes as filed in PubChem BioAssay.
This is a sample that favours compounds with a hit; in the whole collection about 6.7% have one here.
Pf Dd2 growth – P. falciparum Dd2 growth inhibition; SYBR Green, 72 h; hits give low values; activity change, % at 10 µM; 94,000 compounds, 2.3% hits; AID 1159554; in the data active means activity change below about -80%; inconclusive means no clear call, values can overlap the other calls
C diff growth – C. difficile growth inhibition | Clostridium difficile clinical isolate growth, OD600, 24 h; hits give low values | growth activity, negative = inhibition, % at 16 µg/mL (by protocol) | 86,000 compounds, 0.25% hits | AID 1259249;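 active means mean growth activity at or below -80% and every replicate also at or below -80%; inconclusive means mean at or below -80% but some replicate above -80%; inactive means mean growth activity above -80%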;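 further: 0% = DMSO wells and -100% = levofloxacin 16 µg/mL wells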
T cruzi growth-1 – T. cruzi proliferation inhibition | 77,000 compounds, 5.9% hits | inhibition, % at 8.34 µM | T. cruzi beta-gal in NIH3T3, GalScreen luminescence, 90 h | AID 624255;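 active means mean inhibition above about 93%, with at least 55% of replicates each passing it, limit read from the data, passing the limit was not always enough; inconclusive means only one of those two conditions holds; inactive means neither condition holds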
T cruzi growth-2 – Trypanosoma cruzi proliferation inhibition; shares compounds with T cruzi growth-1; T. cruzi beta-gal in NIH3T3, GalScreen luminescence, 90 h; inhibition, % at 8.35 µM; 5,600 compounds, 72% hits;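 active means mean replicate inhibition above about 95% and at least 55% of replicates individually reaching it, limit read from the data; inconclusive means only one of the two criteria is met; inactive means neither criterion is met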
T cruzi growth-3 – blocks T. cruzi growth in NIH3T3 host cells; shares compounds with T cruzi growth-1; T. cruzi beta-gal in NIH3T3, GalScreen luminescence, 90 h; 5,600 compounds, 21% hits; inhibition, % at 2.09 µM;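 active means mean inhibition above about 95%, with at least 55% of replicates also reaching it, limit read from the data; inconclusive means meets just one of the two conditions; inactive means meets neither condition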;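 further: plate controls were neutral control median for no effect and positive control median for full effect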
3T3 cytotox – kills mouse NIH/3T3 fibroblasts; NIH/3T3 viability, CellTiter-Glo ATP luminescence, 90 h; 5,600 compounds, 14% hits; cytotoxicity (signal decrease), % at 8.35 µM; shares compounds with T cruzi growth-1;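 active means mean signal decrease across replicates above about 35% based on untreated-well scatter, with enough replicates individually passing, limit read from the data; inconclusive means no rule stated though some were filed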;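 further: 0% = median of neutral control wells and 100% = median of positive control wells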
3T3 cytotox 2 – kills mouse NIH/3T3 fibroblasts. shares compounds with T cruzi growth-1. NIH/3T3 viability, CellTiter-Glo ATP luminescence, 90 h. inhibition, % at 24.9 µM. 5,600 compounds, 56% hits. AID 651744;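 active means mean loss of cell viability signal at or above a set limit, and enough replicates individually reaching it; inconclusive means meets only the mean limit or only the replicate share; inactive means meets neither condition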;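 further: 0% = median of neutral control wells and 100% = median of positive control wells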
* = called active by the depositor.

For C[C@H](CO)N1C[C@H](C)[C@H](CN(C)C(=O)C2CCC2)Oc2cc(Br)ccc2S1(=O)=O the results were Pf Dd2 growth 28 and T cruzi growth-1 -47.
`C[C@H]1CN([C@@H](C)CO)S(=O)(=O)c2ccc(Br)cc2O[C@@H]1CN(C)C(=O)c1cnccn1` gave Pf Dd2 growth 7, C diff growth 0 and T cruzi growth-1 31.
For N#Cc1cccc(-c2ccc3c(c2)[C@H]2[C@H](CCN2C(=O)CN2CCOCC2)[C@H](CO)N3)c1 the results were Pf Dd2 growth 16, C diff growth -13 and T cruzi growth-1 54.
`C[C@@H]1CCCCO[C@H](CN(C)S(=O)(=O)c2ccccc2)[C@H](C)CN([C@@H](C)CO)C(=O)c2cc(NC(=O)C3CCCCC3)ccc2O1` gave Pf Dd2 growth -73, C diff growth -3 and T cruzi growth-1 38.
`C[C@@H]1CN([C@@H](C)CO)S(=O)(=O)c2ccc(C3=CCCCC3)cc2O[C@H]1CN(C)C(=O)C1CCC1` gave Pf Dd2 growth -34, C diff growth 2 and T cruzi growth-1 28.
COc1ccc(-c2ccc3c(c2)O[C@H](CN(C)Cc2cccnc2)[C@H](C)CN([C@@H](C)CO)S3(=O)=O)cc1 was read as Pf Dd2 growth -28 and C diff growth -7.
Screening Cc1ccc(S(=O)(=O)N[C@H]2C=C[C@@H](CC(=O)N3CCC(Cc4ccccc4)CC3)O[C@H]2CO)cc1 returned Pf Dd2 growth -32 and T cruzi growth-1 54.
For COc1cccc(C#Cc2ccc([C@@H]3[C@@H](CO)N(C(=O)C4CC4)[C@H]3C#N)cc2)c1 the results were Pf Dd2 growth -32, C diff growth -8 and T cruzi growth-1 92.
`C[C@@H]1CN([C@H](C)CO)C(=O)Cc2cc(NC(=O)c3ccncc3)ccc2O[C@H]1CN(C)Cc1ccc(C(F)(F)F)cc1` gave Pf Dd2 growth 4, C diff growth -12, T cruzi growth-1 106*, T cruzi growth-2 104*, T cruzi growth-3 45, 3T3 cytotox 24 and 3T3 cytotox 2 63*.
Screening O=C1N[C@H](Cc2ccccc2)COCc2cn(nn2)CC[C@H]1Cc1ccccc1 returned C diff growth 7.
For CC(C)C#Cc1ccc2c(c1)O[C@@H](CN(C)Cc1ccncc1)[C@H](C)CN([C@H](C)CO)S2(=O)=O the results were Pf Dd2 growth -71, C diff growth 19, T cruzi growth-1 119*, T cruzi growth-2 106*, T cruzi growth-3 102*, 3T3 cytotox 63* and 3T3 cytotox 2 104*.
For C[C@@H]1CCCCO[C@@H](CN(C)Cc2ccncc2)[C@@H](C)CN([C@H](C)CO)C(=O)c2cc(NC(=O)CCCCCC(=O)Nc3ccccc3N)ccc2O1 the results were Pf Dd2 growth -37 and C diff growth -3.
`O=C(C[C@H]1C=C[C@H](NS(=O)(=O)c2cccc(F)c2)[C@@H](CO)O1)NCc1ccc2c(c1)OCO2` gave Pf Dd2 growth 0 and C diff growth 2.
For COc1cccc(S(=O)(=O)Nc2ccc3c(c2)OC[C@H](C)N(Cc2ccccc2F)C[C@@H](C)[C@@H](OC)CN(C)C3=O)c1 the results were Pf Dd2 growth -37 and T cruzi growth-1 38.
`C[C@@H]1CN([C@H](C)CO)C(=O)c2cc(-c3cncnc3)cnc2O[C@@H]1CN(C)C(=O)c1cccc(F)c1` gave Pf Dd2 growth 21, C diff growth -3 and T cruzi growth-1 13.
`N#C[C@H]1[C@@H](c2ccc(C#Cc3cccc(F)c3)cc2)[C@H](CO)N1C(=O)C1CCC1` gave Pf Dd2 growth -44, C diff growth -15, T cruzi growth-1 100*, T cruzi growth-2 96*, T cruzi growth-3 105*, 3T3 cytotox 20 and 3T3 cytotox 2 103*.
`COc1ccc(S(=O)(=O)N(C)C[C@H]2Oc3cc(Br)ccc3S(=O)(=O)N([C@H](C)CO)C[C@H]2C)cc1` gave Pf Dd2 growth -26, C diff growth 5, T cruzi growth-1 inconclusive, T cruzi growth-2 102*, T cruzi growth-3 38, 3T3 cytotox 5 and 3T3 cytotox 2 54*.
C[C@@H]1CN([C@@H](C)CO)C(=O)c2cccc(NC(=O)Nc3ccc4c(c3)OCO4)c2O[C@@H]1CN(C)S(=O)(=O)c1ccccc1 was read as Pf Dd2 growth -34, C diff growth 4 and T cruzi growth-1 14.
`C[C@@H]1CN([C@@H](C)CO)C(=O)c2cc(C3=CCCC3)cnc2O[C@H]1CN(C)C(=O)Nc1ccc(C(F)(F)F)cc1` gave Pf Dd2 growth -15, C diff growth -9, T cruzi growth-1 99*, T cruzi growth-2 102*, T cruzi growth-3 56, 3T3 cytotox 21 and 3T3 cytotox 2 6.
Screening C[C@@H]1CN([C@@H](C)CO)C(=O)c2cc(NC(=O)Nc3cccc4ccccc34)ccc2O[C@@H](C)CCCCO[C@H]1CN(C)Cc1ccncc1 returned Pf Dd2 growth 0, C diff growth -3 and T cruzi growth-1 55.
Screening CC(C)NC(=O)N(C)C[C@H]1Oc2cc(C#Cc3cccc(F)c3)ccc2S(=O)(=O)N([C@@H](C)CO)C[C@@H]1C returned Pf Dd2 growth -22, C diff growth -8, T cruzi growth-1 116*, T cruzi growth-2 99*, T cruzi growth-3 59, 3T3 cytotox 22 and 3T3 cytotox 2 45*.
Cc1noc(C)c1S(=O)(=O)N(C)C[C@@H]1OCCCC[C@H](C)Oc2ccc(NC(=O)Cc3ccccc3)cc2C(=O)N([C@@H](C)CO)C[C@H]1C was read as Pf Dd2 growth -74, C diff growth 2 and T cruzi growth-1 54.
COc1ccccc1NC(=O)N[C@@H]1CC[C@@H](CCn2cc(-c3ccccc3OC)nn2)O[C@H]1CO was read as Pf Dd2 growth -9, C diff growth -13 and T cruzi growth-1 0.
`C[C@@H]1CCCCO[C@H](CN(C)Cc2ccccc2)[C@H](C)CN([C@@H](C)CO)C(=O)c2cc(NC(=O)c3ccncc3)ccc2O1` gave Pf Dd2 growth -14, C diff growth -6 and T cruzi growth-1 84.
COCCNC(=O)C[C@@H]1CC[C@H]2[C@H](COc3ccc(NC(=O)c4cc(C)on4)cc3C(=O)N2C)O1 was read as Pf Dd2 growth 18, C diff growth 2 and T cruzi growth-1 -25.
CO[C@H]1CN(C)C(=O)c2cc(NS(=O)(=O)c3ccccc3)ccc2OC[C@@H](C)N(Cc2cccnc2)C[C@H]1C was read as Pf Dd2 growth -16, T cruzi growth-1 97*, T cruzi growth-2 101*, T cruzi growth-3 47, 3T3 cytotox 5 and 3T3 cytotox 2 35*.
`CCCN(C)C[C@@H]1Oc2cc(C#Cc3cccc(F)c3)ccc2S(=O)(=O)N([C@@H](C)CO)C[C@H]1C` gave C diff growth -5, T cruzi growth-1 116*, T cruzi growth-2 110*, T cruzi growth-3 10, 3T3 cytotox 4 and 3T3 cytotox 2 104*.
